This is an account of results in PubChem BioAssay (NCI).

Compounds without any hit were thinned out: in the full panel of roughly 83,000, 20% have a hit.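 The test compound was applied at a single concentration to cells in 96-well plates for 48 hours, and percent growth was recorded.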 Values without a mark were called inactive. Activity calls are given as the source filed them. Rule for the calls: active = growth percent below 10; inactive = the rest.

The test system of this test is RXF 393 renal. Nature of the test: NCI-60 one-dose screen, 48 h (100 = growth as untreated, 0 = no growth, -100 = all killed). The conditions noted are these: 10 µM unless noted.
With `COc1cc(C2=NN(C(C)=O)C(c3ccc(N4CCOCC4)cc3)C2)cc(OC)c1OC` (stereo not drawn), the growth was 108%.

For `COc1ccc([C@H]2c3[nH]c4ccccc4c3C[C@@H]3C(=O)N(C4CCN(Cc5ccccc5)CC4)CC(=O)N23)c(OC)c1`, the growth is 41.9%. Under `COc1ccc([C@H]2[C@H](O)C(=O)N2c2cc(OC)c(OC)c(OC)c2)cc1Cl` stands 24.3%. With `COc1ccc(/C=C/C(=O)c2nnn(-c3ccc(C(=O)O)cc3)c2C)cc1OC` the figure was 112%; with `O=[N+]([O-])c1ccc(-c2nnc(SCc3ccc(O)c4ncccc34)n2-c2ccccc2)cc1`, 16.3%; with `O=C(NCCCNc1cc(-c2cn(-c3ccccc3)nc2-c2cccc(O)c2)ccn1)Nc1cccc(C(F)(F)F)c1`, -14% (active).

Take `CC(C)C(=O)Nc1ccc(-c2nc(-c3cccc(O)c3)c(-c3ccnc(Br)c3)[nH]2)cc1`: the growth was -31.5% (active). Under `Cc1cc(F)cc(NS(=O)(=O)c2ccc(-c3cnc(C4CC4)o3)cc2)c1` stands -3.39% (active). As to `CCOC(=O)c1c(NCC(=O)Nc2cccc(Cl)c2)sc2c1CCCC2`, the growth is 87.3%. Under `O=S(=O)(Nc1cc(Cl)cc(Cl)c1)c1ccc(-c2cnc(C3CC3)o2)cc1` stands 8.4% (active); under `COc1cc2c3c(n(CCCNC4CCC4)c(=O)c2cc1OC)-c1cc2c(cc1C3=O)OCO2`, -74% (active); under `CCOC(=O)Nc1cccc(-n2cnc3cc(-c4ccc(O)cc4)ccc32)c1`, -12.8% (active). As to `CC(=O)NC(C)(C)C(=O)N[C@@H](C)C(=O)NC(C)(C)C(=O)N[C@@H](C)C(=O)NC(C)(C)C(=O)N[C@@H](C)C(=O)N[C@@H](CCC(N)=O)C(=O)NC(C)(C)C(=O)N[C@H](C(=O)NC(C)(C)C(=O)NCC(=O)N[C@@H](CC(C)C)C(=O)NC(C)(C)C(=O)N1CCC[C@H]1C(=O)N[C@H](C(=O)NC(C)(C)C(=O)NC(C)(C)C(=O)N[C@@H](CCC(N)=O)C(=O)N[C@@H](CCC(N)=O)C(=O)N[C@H](CO)CC1CCCCC1)C(C)C)C(C)C`, the growth is 55.8% [5 µM].

As for `Cc1nn(-c2ccc(Cl)cc2)c(C)c1N=Nc1ccc2oc(=O)ccc2c1`, the growth was 79.4%. For the compound `O=C(NCCNc1cc(-c2cn(-c3ccccc3)nc2-c2cccc(O)c2)ccn1)Nc1ccc(Cl)c(C(F)(F)F)c1`, the growth is 15.3%. Under `CN(c1ccc(Br)cc1)S(=O)(=O)c1ccc(-c2cnc(C3CC3)o2)cc1` stands 6.23% (active); under `CC(C)C[C@H]1C(=O)O[C@H](C(C)C)C(=O)N(C)[C@@H](C(C)C)C(=O)O[C@H](C(C)C)C(=O)N(C)[C@@H](C(C)C)C(=O)O[C@H](C(C)C)C(=O)N1C`, 19.1%. With `CCCC(=O)NC(c1cccnc1)c1cc(Cl)c2cccnc2c1O` (stereo not drawn) the figure was 80.5%; with `Nc1nc(-c2cccc([N+](=O)[O-])c2)c(N=Nc2ccccc2[N+](=O)[O-])s1`, -67.7% (active); with `C/C(=N\NC(=O)CSc1nc2sc3c(c2c(=O)n1-c1ccccc1)CCC(C)C3)c1ccc(Cl)cc1` (stereo not drawn), -23.3% (active). Under `C#C[C@]1(O)CC[C@H]2[C@@H]3CC=C4c5sc(Nc6nc(C)cc(OC)n6)nc5CC[C@]4(C)[C@H]3CC[C@@]21C` stands -34.9% (active); under `CN1CCN(c2ccc(NC(=O)Nc3ccc4c(ccn4-c4cccc(C(N)=O)n4)c3)cc2C(F)(F)F)CC1`, -12.9% (active); under `COc1ccc(NS(=O)(=O)c2ccc(-c3cnc(C4CC4)o3)cc2)cc1Cl`, 0.101% (active). With `CC1OC(O[C@@H]2C(O)C(CO)OC(O[C@H]3COC(O[C@H]4CC[C@]5(C)[C@H]6CC[C@]78OC[C@@]9(CC[C@](C)(C=O)C[C@H]97)[C@H](O)C[C@@]8(C)[C@]6(C)CC[C@H]5C4(C)C)[C@@H](OC4OC(CO)[C@@H](O)[C@@H](O)[C@@H]4O)[C@@H]3O)[C@H]2OC2OC[C@@H](O)[C@@H](O)[C@@H]2O)[C@@H](O)[C@@H](O)[C@H]1O` (stereo partly drawn), the growth is -36.2% (active). With `COc1ccc(-c2ccc3c4c(cccc24)C(=O)N(N2C(=O)c4cccc5cccc(c45)C2=O)C3=O)cc1` the figure was 108%; with `N#Cc1c(NC(=O)c2ccc(F)c(Cl)c2)sc2c1CCC(=O)C2`, -60.5% (active); with `Nc1ccc(-c2nnc(SCc3ccc(O)c4ncccc34)o2)cc1`, -14.8% (active). With `IP(CCCCCCCCCCSc1n(Cc2ccc3ccccc3c2)c(-c2ccccc2)c(-c2ccccc2)[n+]1Cc1ccc2ccccc2c1)(c1ccccc1)(c1ccccc1)c1ccccc1` the figure was -35.6% (active); with `Cc1cc(Cl)cc(NS(=O)(=O)c2ccc(-c3cnc(C4CC4)o3)cc2)c1`, -0.916% (active); with `COc1cc(/C=N/n2cnc3oc(-c4ccccc4)cc3c2=N)cc(CN2CCCCC2)c1O`, -66.7% (active). Under `CCOC(=O)c1c(NC(=O)c2ccc(C(C)(C)C)cc2)sc2cc(OCCN3CCCCC3)ccc12` stands 68.1%; under `NS(=O)(=O)Oc1ccc2nc(Nc3ccc(F)c(F)c3)ccc2c1`, 96.7%; under `CC(=O)c1sc(Nc2cccc(Nc3nc(C)c(C)s3)c2)nc1C`, 47%.

For `CCCCCCNC(=O)Oc1ccc(/C(=C(\C)c2ccc(OC)cc2)c2ccc(OCCN(C)C)cc2)cc1`, the growth was 52.1%.

For `CCOC(=O)c1c(NCC(=O)Nc2cccc([N+](=O)[O-])c2)sc2c1CCCC2`, the growth was -84.6% (active).

Regarding `O=c1oc2ccc(-c3ccc(F)cc3F)cc2c(=O)n1-c1ccc(F)c(F)c1`, the growth was -28.4% (active).

Regarding `Brc1cccc(/C=N/Nc2nc(N/N=C/c3cccc(Br)c3)nc(N3CCOCC3)n2)c1`, the growth is -68% (active). With `N#C/C(=C\c1ccc2ccccc2c1)C(=O)Nc1sc2c(c1C#N)CCC2` the figure was 107%.
